# This is part of a sample that, as a whole, favours compounds with a hit. Of some 83,000 tested, about 20% had one in any assay.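 How to read the values: 0–100, growth inhibition (40 = 60% inhibited); 0, no net growth; -100 to 0, cell death (-40 = 40% of starting cells died; -100 = all dead).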 Unmarked numbers belong to inactive results. Active and inactive are the calls of the source. Rule for the calls: active = growth percent below 10; inactive = the rest.
# Tested on: HL-60(TB) leukemia
# Experiment: NCI-60 one-dose screen, 48 h (100 = growth as untreated, 0 = no growth, -100 = all killed)
# Settings: 10 µM unless noted
row,Compound,growth
1,Cc1ccc(C2=N[C@H]3CCC[C@@H]3N(c3ccccc3)C(C(Cl)Cl)=N2)cc1,93.2%
2,COc1cc(/C=C/C(=O)/C=C(O)/C=C/c2ccc(OC(=O)C34CC5CC(CC(C5)C3)C4)c(OC)c2)ccc1OC(=O)C12CC3CC(CC(C3)C1)C2,104%
3,COc1ccc(-c2cc(-c3cccc(Cl)c3)c(C#N)c(=O)[nH]2)c(OC)c1,95.6%
4,O=C(/C=C/c1cc2ccccc2[nH]c1=O)c1ccc(Cl)cc1,11.6%
5,Cc1c(Cl)cccc1NCN1C(=O)c2ccccc2C1=O,113%
6,Nc1nnc2cc(Cl)ccc2n1,145%
7,Cc1cccc(Cl)c1NC(=O)c1ccc2nc(NC(=O)NC3CCN(C)CC3)sc2c1,123%
8,COc1cc2c(cc1O)c(=O)n(CCN(C)C)c1c3cc4c(cc3ncc21)OCO4,-29.2% (active)
9,CCNCCNc1cc(-c2ccc(C(=O)OC)cc2)c(C#N)c2nc3ccccc3n12,-57.2% (active)
10,CCCCCCCN(CCCCCCC)C(=N)c1ccnc2ccccc12,-64.4% (active)
11,CNC(=O)c1ccccc1Oc1nc(Nc2cc(OC)c(OC)c(OC)c2)ncc1Br,53.2%
12,O=C(N=Nc1c(O)[nH]c2ccc(Br)cc12)c1cc(-c2ccccc2)on1,84.9%
13,O=[N+]([O-])c1ccc(-c2cn(-c3ccccc3)c(-c3ccccc3)n2)cc1,87%
14,CN(C)CCCCC(C(=O)CBr)(c1ccccc1)c1ccccc1,-36.1% (active)
15,CN(C)S(=O)(=O)c1ccc(S(=O)(=O)Nc2cccc(Cl)c2N2CCCCC2)cc1,76.7%
16,CCOC(=O)C1=C(C)NC(SCc2nnc(-c3ccc(Cl)cc3)o2)=NC1c1ccc(Br)cc1 (stereo not given),22.5%
17,NC1CCC(Nc2nc(NCc3cc(Cl)ccc3O)c3ncn(C4CCCC4)c3n2)CC1 (stereo not given),-41.1% (active)
18,O=C(CCl)c1ccc2c(c1)CCCC2,96.9%
19,CCN(CC)CCCC(C)NC(=S)N/N=C(\C)c1ccccn1 (stereo not given),-3.79% (active)
20,Oc1c(CN2CCC(N3CCOCC3)CC2)cc(Cc2cc(CN3CCC(N4CCOCC4)CC3)c(O)c3ncccc23)c2cccnc12,-5.88% (active)

row,Compound,growth
1,COc1cccc(C2CC(=O)Nc3cc4c(cc32)OCO4)c1OC (stereo not given),93.7%
2,COc1ccc2c(c1)C(=O)/C(=C/c1ccc(OCC(=O)Nc3nccs3)cc1)O2,-84.2% (active)
3,C[C@]12CC[C@@H]3c4cc(OC(F)F)c(OS(N)(=O)=O)cc4CC[C@H]3[C@@H]1CC[C@@H]2OS(N)(=O)=O,13.1%
4,C#CCn1cnc2c(Nc3cccc(NC(=O)CCl)c3)ncnc21,7.89% (active)
5,O=C(O)/C=C/c1ccc2c(c1)CCC2,110%
6,COc1cc(OC)cc(N2C(=O)N(Cc3ccc(C(C)(C)C)cc3)c3ccccc3S2(=O)=O)c1,67.9%
7,CC1(C)CC[C@]2(C(=O)O)CC[C@]3(C)C(=CC[C@@H]4[C@@]5(C)Cc6c([nH]c7ccccc67)C(C)(C)[C@@H]5CC[C@]43C)[C@@H]2C1,16.2%
8,Nc1c(Br)cc2c(c1Br)Cc1cc(Cl)ccc1-2,100%
9,Clc1ccccc1/C=N\Nc1ccccn1,98.1%
10,Cc1c(C(=O)CCl)c(=O)n(-c2ccccc2)n1C,56.9%
11,COc1ccc(-c2cc(/C=C3\C(=O)Nc4ccc(Cl)cc43)[nH]n2)cc1,22.6%
12,C[C@@H]1C[C@H]2C(=O)O[C@@H](C)[C@H](NC(=O)[C@H](Cc3cc(F)cc(F)c3)NC(=O)Nc3ccc(Cl)cc3F)C(=O)N3C[C@H](O)C[C@H]3C(=O)N3CCN(C)C[C@H]3C(=O)N[C@@H](C)C(=O)N2C1,30.1%
13,COc1ccc(-c2nc3sccn3c2/C=C/C(=O)c2c[nH]c3ccccc23)cc1,117%
14,CN(Cc1cc(Br)cc(Br)c1O)Cc1cc(Br)cc(Br)c1O,22.7%
15,CC(=O)NNC(=O)c1sc(NC(C)=O)nc1C,101%
16,Cc1ccc(C(CC(=O)O)c2c(C)[nH][nH]c2=O)cc1 (stereo not given),98.8%
17,Nc1cccc2c(=S)c3ccccc3[nH]c12,107%
18,CCCCOc1ccc(C(C)(C)c2ccc(OCCCC)cc2)cc1,92.5%
19,COc1ccc(N(c2nc(-c3ccc([N+](=O)[O-])cc3)cs2)C(C)C)cc1,90.1%
20,S=C(Cc1ccc2c(c1)CCCC2)N1CCOCC1,85%
